From PubChem BioAssay (NCATS)
Values joined by “and” are separate entries in the source; they are usually repeats but may differ in a detail not shown here. Equal values may be shown once. Results filed as inconclusive are left out. Active and inactive are the calls of the source. Calls follow the shape of the dose curve; as a rule, active = well fitted curve in the direction sought with a large enough effect; inconclusive = small, poorly fitted or top-dose-only effect, or another doubt; inactive = no such curve, though single readings can be large; an effect the other way counts as inactive or inconclusive.

Assays:
[1] = Viability qHTS for spleen associated tyrosine kinase inhibitor (SYKi) naive MV4-11 cells (AID 1963823); also: nearly all actives have a fitted effect of over 40% in size
How it was run: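 Viability of MV4-11 AML cells lacking prior SYK inhibitor exposure is scored by CellTiter-Glo luminescence following 72 hr compound incubation at 37 C, 5% CO2, seeded at 500 cells per well.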

[2] = Viability qHTS for spleen associated tyrosine kinase inhibitor (SYKi) drug resistant MV4-11 cells (AID 1963824); also: nearly all actives have a fitted effect of over 35% in size
How it was run: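 SYK-inhibitor-resistant MV4-11 AML cells were seeded at 500 per well onto compound and cultured 72 hours (37 °C, 5% CO2). CellTiter-Glo was then added, and after 10 min at room temperature, luminescence gave viability.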

[3] = Quantitative highthroughput screen to assess conditional lethalithy of NOMO1 cells grown in RPMI1640 with untreated serum (RPMI+s) (AID 1963876); also: nearly all actives have a fitted effect of over 35% in size;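 as to Viability: 100% = DMSO wells and 0% = empty wells without cells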
How it was run: (§1)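 Each medium arm—HPLM with 10% dialyzed FBS, or RPMI1640 with 5 mM glucose and 10% untreated or dialyzed FBS—was screened against an 11-point, 3-fold compound titration for 48 h at 37 °C, with CellTiter-Glo luminescence as endpoint.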

[4] = Quantitative highthroughput screen to assess conditional lethalithy of NOMO1 cells grown in RPMI1640 with dialyzed fetal bovine serum (RPMI+ds) (AID 1963877); also: nearly all actives have a fitted effect of over 30% in size;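 as to Viability: series mostly up to about 46 µM; 100% = DMSO control wells and 0% = empty wells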
How it was run: as §1

[5] = Quantitative highthroughput screen to assess conditional lethalithy of NOMO1 cells grown in Human Plasma-Like Medium with dialyzed fetal bovine serum (HPLM+ds) (AID 1963878); also: nearly all actives have a fitted effect of over 35% in size;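 as to Viability: 100% = DMSO wells and 0% = empty wells on each plate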
How it was run: as §1

[6] = Quantitative highthroughput screen to assess conditional lethalithy of P12 Ichikawa cells grown in Human Plasma-Like Medium with dialyzed fetal bovine serum (HPLM+ds) (AID 1963879); settings: Potency: viability; also: nearly all actives have a fitted effect of over 35% in size; as to Viability: series mostly up to about 46 µM
How it was run: as §1

[7] = Quantitative highthroughput screen to assess conditional lethalithy of P12 Ichikawa cells grown in RPMI1640 with dialyzed fetal bovine serum (RPMI+ds) (AID 1963880); settings: Potency: P12-Ichikawa viability; also: nearly all actives have a fitted effect of over 35% in size;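 as to Viability: 100% = DMSO wells and 0% = empty wells on each plate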
How it was run: as §1

[8] = Quantitative highthroughput screen to assess conditional lethalithy of SEM cells grown in Human Plasma-Like Medium with dialyzed fetal bovine serum (HPLM+ds) (AID 1963882); also: nearly all actives have a fitted effect of over 35% in size; as to Viability: series mostly up to about 46 µM
How it was run: as §1

[9] = Cellular viability qHTS for adrenocortical cancer (ACC) cell line SW-13 (AID 1963989); settings: SW-13 ACC cells viability, CellTiter-Glo, 48 h; activity (max response): active compounds read low; also: nearly all actives have a fitted effect of over 65% in size;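 as to activity (max response): cells grown in serum-free medium with ITS supplement; % is scaled to controls: 0 for no effect and ±100 for the full control effect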
How it was run: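 Luminescent ATP read-out (CellTiter-Glo, 20 min at room temperature) measured metabolically competent SW-13 cells after 48 h compound treatment. Final concentrations spanned up to 46 uM; bortezomib served as positive control.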

[10] = Cellular viability qHTS for adrenocortical cancer (ACC) cell line NCI-H295R (AID 1963990); also: nearly all actives have a fitted effect of over 60% in size
How it was run: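 IC50 and maximal efficacy derive from four-parameter logistic modelling of titration curves, with reads scaled between DMSO-only wells (0%) and doxorubicin hydrochloride (100% inhibition). Compounds spanned up to 46 uM over 48 h.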

[11] = Quantitative highthroughput screen to assess conditional lethalithy of P12 Ichikawa cells grown in RPMI1640 with untreated serum (RPMI+s) (AID 1963881); settings: Potency: viability; also: nearly all actives have a fitted effect of over 35% in size;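 as to Viability: series mostly up to about 46 µM; 100% = DMSO wells and 0% = empty wells without cells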
How it was run: as §1

[12] = Quantitative highthroughput screen to assess conditional lethalithy of SEM cells grown in RPMI1640 with dialyzed fetal bovine serum (RPMI+ds) (AID 1963884); also: nearly all actives have a fitted effect of over 35% in size;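 as to Viability: series mostly up to about 46 µM; 100% = DMSO control wells and 0% = empty wells without cells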
How it was run: as §1

[13] = Quantitative highthroughput screen to assess conditional lethalithy of SEM cells grown in RPMI1640 with unreated serum (RPMI+s) (AID 1963883); also: nearly all actives have a fitted effect of over 35% in size;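 as to Viability: 100% = DMSO wells and 0% = empty wells without cells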
How it was run: as §1
Potency is read from the fitted curve at half-maximal effect.

CCCCN(CCCC)CCC(O)c1cc2c(Cl)cc(Cl)cc2c2cc(C(F)(F)F)ccc12 (stereo not drawn)
inactive: Potency [3] | Potency [4] | Potency [5] | Potency [6] | Potency [7] | Potency [8]
active: Potency [1] 10.6 µM | Potency [2] 8.41 µM | Potency [9] 5.8 µM | Potency [10] 5.8 µM

Cc1ncc([N+](=O)[O-])n1CC(C)O (stereo not drawn)
inactive: Potency [1] | Potency [2] | Potency [3] | Potency [4] | Potency [5] | Potency [6] | Potency [7] | Potency [11] | activity (max response) [9] -11% | Potency [10]

Cc1ccc(S(=O)(=O)Nc2nc3ccccc3nc2Nc2ccc3nsnc3c2)cc1
active: Potency [1] 10.3 µM | Potency [2] 8.2 µM | Potency [3] 1.15 µM | Potency [4] 1.62 µM | Potency [5] 1.02 µM | Potency [6] 5.75 µM | Potency [11] 4.07 µM | Potency [12] 4.07 µM
inactive: activity (max response) [9] 0.221% | Potency [10]

CC[C@@H](C)[C@H](NC(=O)[C@H](CC1CCCCC1)NC(=O)c1ccno1)C(=O)N1CCC2(CCc3ccccc32)CC1
active: Potency [1] 13 µM | Potency [2] 18.4 µM
inactive: Potency [3] | Potency [4] | Potency [5] | Potency [6] | Potency [7] | Potency [11] | activity (max response) [9] -1.23% | Potency [10]

CC1(C)CNc2cc(NC(=O)c3cccnc3NCc3ccncc3)ccc21
inactive: Potency [3] | Potency [4] | Potency [5] | Potency [6] | Potency [7] | Potency [11] | activity (max response) [9] -22.3% | Potency [10]
active: Potency [1] 2.31 µM | Potency [2] 5.17 µM and 5.9 µM

CCCn1c(=O)c2[nH]c(C34CC5CC3C[C@@H](C5)C4)nc2n(CCC)c1=O
inactive: Potency [3] | Potency [4] | Potency [5] | Potency [6] | Potency [7] | Potency [8] | Potency [12] | activity (max response) [9] -4.88% | Potency [10]
active: Potency [1] 18.6 µM | Potency [2] 16.6 µM

CCC(C)SSc1ncc[nH]1 (stereo not drawn)
active: Potency [1] 9.34 µM | Potency [2] 8.33 µM | Potency [3] 18.7 µM | Potency [4] 23.5 µM | Potency [5] 14.8 µM | Potency [6] 18.7 µM | Potency [7] 13.2 µM | Potency [11] 18.7 µM | Potency [10] 20 µM

COc1cc(N2CCC(O)CC2)ccc1Nc1cc(Nc2ccccc2S(=O)(=O)C(C)C)c2cc[nH]c2n1
inactive: Potency [3] | Potency [4] | Potency [5] | Potency [6] | Potency [7] | Potency [11] | activity (max response) [9] -1.42% | Potency [10]
active: Potency [1] 16.4 µM and 10.5 µM | Potency [2] 20.6 µM and 14.8 µM

C[Se]CCC(N)C(=O)O (stereo not drawn)
inactive: Potency [1] | Potency [2] | Potency [3] | Potency [4] | Potency [5] | Potency [6] | Potency [7] | Potency [11] | activity (max response) [9] -4.29% | Potency [10]

Cc1ccc(-n2nc(C(C)(C)C)cc2NC(=O)Nc2ccc(OCCN3CCOCC3)c3ccccc23)cc1
active: Potency [1] 8.2 µM | Potency [2] 2.59 µM | Potency [8] 10.5 µM | Potency [13] 0.132 µM | Potency [12] 9.35 µM
inactive: Potency [3] | Potency [4] | Potency [5] | Potency [6] | Potency [7] | activity (max response) [9] -16.6% | Potency [10]

COC(=O)[C@H](CCCN=C(N)N)NS(=O)(=O)c1ccc(C)cc1
inactive: Potency [1] | Potency [2] | Potency [3] | Potency [4] | Potency [6] | Potency [11] | activity (max response) [9] 6.08% | Potency [10]
active: Potency [5] 6.62 µM

COc1ccc(-c2ccc3ncc4c(c3c2)n(-c2ccc(N3CCNCC3)c(C(F)(F)F)c2)c(=O)n4C)cn1
active: Potency [1] 0.0263 µM | Potency [2] 13 nM and 16.4 nM and 29.5 nM | Potency [3] 0.526 µM | Potency [4] 0.469 µM | Potency [5] 0.148 µM | Potency [6] 1.05 µM | Potency [7] 0.187 µM | Potency [8] 0.0743 µM | Potency [9] 0.316 µM

CCS(=O)(=O)c1cccc(-c2cc(C(=O)NC3CCN(C)CC3)c(C)c3[nH]c4ncc(C)cc4c23)c1
active: Potency [1] 40.4 nM and 59 nM | Potency [2] 36 nM and 66.1 nM | Potency [3] 14.8 µM | Potency [4] 11.8 µM | Potency [5] 6.62 µM | Potency [6] 0.264 µM | Potency [11] 0.235 µM | Potency [8] 0.469 µM | Potency [9] 1 µM | Potency [10] 17.8 µM

OCc1ccc(-c2ccc(-c3ccc(CO)s3)o2)s1
active: Potency [1] 1.18 µM | Potency [2] 0.833 µM | Potency [10] 28.2 µM
inactive: Potency [3] | Potency [4] | Potency [5] | Potency [6] | Potency [11] | Potency [8] | Potency [13] | Potency [12] | activity (max response) [9] -9.77%

CN1CCN(CCCN2c3ccccc3Sc3ccc(C(F)(F)F)cc32)CC1
inactive: Potency [13] | Potency [12]
active: Potency [1] 11.9 µM and 18.6 µM | Potency [2] 6.99 µM and 21.1 µM and 11.8 µM | Potency [3] 1.87 µM | Potency [4] 2.96 µM | Potency [5] 2.64 µM | Potency [6] 13.2 µM | Potency [11] 11.8 µM | Potency [9] 20.6 µM and 25.1 µM | Potency [10] 23.1 µM
